The list is not random: actives were taken first. Their share in the collection is about 2.6%.
PHOSPHO1 inh = inhibitors of human PHOSPHO1 phosphatase. inhibition, % at 13.3 µM. recombinant PHOSPHO1, absorbance phosphatase assay. Q8TCT1. actives 1.1% (n = 290,000); in the data active = inhibition above about 60%
Target sequence (Q8TCT1 whole entry, looked up): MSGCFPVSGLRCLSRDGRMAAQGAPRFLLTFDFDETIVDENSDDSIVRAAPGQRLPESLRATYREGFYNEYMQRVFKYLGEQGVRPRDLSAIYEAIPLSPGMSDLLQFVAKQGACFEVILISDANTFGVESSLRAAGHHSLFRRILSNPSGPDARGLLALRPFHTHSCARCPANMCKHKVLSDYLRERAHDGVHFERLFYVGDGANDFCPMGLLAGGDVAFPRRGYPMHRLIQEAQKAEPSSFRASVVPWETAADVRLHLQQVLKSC
PABP1 MLLE inh = inhibitors of microRNA-mediated deadenylation, human PABP1 MLLE binding. AID 588489. P11940. actives 0.36% (n = 360,000). GST-MLLE / FITC-PAM2 fluorescence polarization. inhibition, % at 20 µM; in the data active = inhibition above about 35%, passing the limit was not always enough
CRFR2-BP antag = antagonists of CRF-binding protein/CRF-R2 receptor complex. HEK293 CRF-R2/CRF-BP, CRF-induced calcium fluorescence. inhibition, % at 11.8 µM. actives 0.59% (n = 350,000);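 active = inhibition of the ligand-induced calcium signal above about 50% at the single tested concentration, limit read from the data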
eIF4H FP inh = inhibitors of RNA binding by human eIF4H. inhibition, % at 35 µM. actives 0.94% (n = 290,000). Q15056. eIF4H fluorescence polarization binding assay;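 note: calls also rest on retests at 20 µM and on dose response follow-up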
PABP polyA inh = PABP-poly(A) binding inhibition; PABP-poly(A) RNA binding, fluorescence polarization; inhibition, % at 35 µM; actives 1% (n = 290,000); AID 2014;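 note: calls also rest on retests at 20 µM and on dose response follow-up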
Hits are given with their value; . = inactive; ? = inconclusive; / = not tested or not shown; + = active, no number. Unless noted, the rule behind the calls is not given here.

SMILES	PHOSPHO1 inh	PABP1 MLLE inh	CRFR2-BP antag	eIF4H FP inh	PABP polyA inh
O=C(C=Cc1ccccc1)CC(c1ccccc1)N1CCOCC1 (stereo not drawn)	/	.	.	/	/
Cc1ccc(C)c(S(=O)(=O)C(C#N)c2nc3ccccc3nc2N2CC(C)OC(C)C2)c1 (stereo not drawn)	.	.	.	78	114
Cn1c(=Nc2ccc(N3CCOCC3)cc2)ccc2ccccc21	96	.	.	.	.
CCOc1ccc(N2CSC3=C(C#N)C(c4ccco4)CC(=O)N3C2)cc1 (stereo not drawn)	94	.	.	92	87
S=C1NCN(CCc2ccccc2)CN1Cc1ccccc1	.	.	108	.	.
CC(=O)Nc1ccc(NC(=O)CSc2nccn2Cc2ccccc2)cc1	.	.	.	.	.
COc1ccc(-c2ccc(CN3C(C)C(=O)N(Cc4cn(Cc5ccco5)nn4)CCS3(=O)=O)cc2)cc1 (stereo not drawn)	/	.	69	/	/
O=c1cc(CN(Cc2ccccc2)Cc2ccccc2)c2ccccc2o1	/	.	/	/	/
COc1cc(C(=O)NNC(=S)NC(=O)c2ccc(Cl)cc2)cc(OC)c1OC	69	.	.	12	.
COC(=O)CSC1=C(C#N)C(=O)NC(c2ccccc2)S1 (stereo not drawn)	98	42	.	.	.
N#CC(c1nc2ccccc2nc1N1CCCC1)S(=O)(=O)c1ccccc1 (stereo not drawn)	.	.	.	?	?
NC(=O)c1cccc2c1-c1ccccc1/C2=N/NC(N)=S	.	39	.	.	.
COc1ccc(C(C(=O)NC2CCCC2)N(C(=O)Cc2cccs2)C2CC2)cc1OC (stereo not drawn)	.	.	.	.	.
COC(=O)c1ccc2c(=O)n(NC(=O)C(c3ccccc3)c3ccccc3)c(=S)[nH]c2c1	.	38	.	.	.
CC(=O)NC(c1ccc(F)c(F)c1)c1nc(-c2cnc3ccccc3c2)cs1 (stereo not drawn)	/	.	/	/	/
O=C(/C=C/c1ccc(-c2ccccc2[N+](=O)[O-])o1)c1ccco1	.	52	.	.	.
COC(=O)C1=C(C)NC(=O)/C1=C\c1cc(C)n(-c2ccccc2F)c1C	.	.	.	.	.
Cc1nnc(SCC(=O)Nc2ccc3c(c2)OCCO3)n1N	.	.	.	.	.
CCCn1c(SCC(=O)NCc2ccc(C)cc2)n[nH]c1=O	.	.	.	.	.
Oc1ccc(NC(=S)N=Nc2c(O)[nH]c3ccccc23)cc1	.	52	.	.	.
C/C(N)=C(/C#N)C(=O)CN1C(=O)NC(Cc2c[nH]c3ccccc23)C1=O (stereo not drawn)	.	.	.	57	.
O=C(NC(=S)Nc1ccc(Oc2ccccc2)cc1)c1ccc(Cl)cc1	.	41	.	.	.
COc1ccc([N+](=O)[O-])cc1Nc1ncnc2ccccc12	.	.	.	.	.
N#CC1(C#N)COC23CCCCC2C1(C#N)C(=N)O3 (stereo not drawn)	.	.	.	.	32
COc1ccc(CNC(=O)CN2C(=O)COc3ccc(S(=O)(=O)NC4CCCC4)cc32)cc1	.	.	.	.	.
SMILES	PHOSPHO1 inh	PABP1 MLLE inh	CRFR2-BP antag	eIF4H FP inh	PABP polyA inh
CC[C@@H](C)[C@@H]1CN([C@@H](CN2CCC[C@H]2CN2C(N)=NC[C@H]2CC(C)C)C(C)C)C(=N)N1CCc1ccc(Cl)c(Cl)c1	/	.	63	/	/
C/C(=N\NC(N)=O)c1ccccc1	.	.	.	.	.
COc1ccc(N/C=C\C(=O)c2ccc(C)cc2)cc1OC	.	.	.	.	.
O=C(NCc1ccncc1)C(=O)NCC1OCCN1S(=O)(=O)c1cc(F)ccc1F (stereo not drawn)	.	.	.	.	.
O=S1(=O)CC(O)C(Nc2ccc(Cl)cc2)C1 (stereo not drawn)	.	.	.	.	.
CCOc1ccc(NC(=O)[C@@H](NC(=O)c2ccccc2)[C@@H](C)CC)cc1	.	.	63	.	.
Cc1ccc(S(=O)(=O)N(Cc2ccccc2)Cc2ccco2)cc1	.	.	.	.	.
Cc1ccc(-c2nc(N)sc2CC(=O)OCC(=O)NCCC(C)C)cc1	.	.	.	119	.
O=C(NC1CCCCC1)C1CCCN1S(=O)(=O)c1cccc2nsnc12 (stereo not drawn)	.	.	.	.	.
Cc1ccnc2nc(C(=O)OCC(=O)N(Cc3ccccc3)C(C)(C)C)nn12	/	.	.	/	/
CCCCn1c(-c2cc(Cl)ccc2OC)n[nH]c1=S	60.5	.	.	.	.
CN(C)S(=O)(=O)n1cc(/C=C(\NC(=O)c2ccccc2F)C(=O)NCCN2CCOCC2)c2ccccc21	/	.	.	/	/
N#CCc1cnc2ccccc2n1	.	.	.	89	52
O=c1c2c3c(sc2nc(NCCOCCO)n1Cc1ccco1)CCCCC3	.	.	.	100	89
COc1ccc2nc(C)cc(NCc3ccc(F)cc3)c2c1	.	.	.	?	?
O=C1SC(SCc2ccccc2)=N/C1=C\c1ccco1	.	.	.	.	.
CC1=C(C(=O)O)N2C(=O)C(NC(=O)c3ccn(C)n3)C2SC1 (stereo not drawn)	.	49	.	.	.
Cc1ccc(SCC(=O)Nc2cc([N+](=O)[O-])ccc2O)cc1	.	.	92	.	.
N#Cc1c(C(F)(F)F)cc(-c2ccco2)nc1SCc1ccccn1	.	.	.	.	.
COc1cc(CNC(=O)Nc2nnc([C@H]3C[C@H](O)[C@@H](CO)O3)s2)cc(OC)c1OC	/	.	/	/	/
COc1cccc(NC(=O)CSc2nccn2-c2cccc(OC)c2)c1	.	.	.	.	.
CCC(=O)NCCCc1nc2ccccc2n1Cc1ccccc1F	.	.	.	.	63
COc1cccc(CNC(=O)COC(=O)CCS(=O)(=O)c2ccc(C)cc2)c1	/	.	.	/	/
Oc1ccc(C(=S)N2CCCCCC2)cc1	.	36.6	.	.	.
O=C(O)CSCC(=O)Nc1cc(C(F)(F)F)ccc1Cl	.	.	.	.	.
SMILES	PHOSPHO1 inh	PABP1 MLLE inh	CRFR2-BP antag	eIF4H FP inh	PABP polyA inh
CCOC(OCC)c1nc(N)[nH]c(=O)c1CCCCc1ccccc1	/	.	.	/	/
CSC1=NC2(CCCCC2)C2=C(CCCC2)N1	101	.	.	.	.
CCN1CCc2c(sc3c2c(NCc2ccco2)nc2nnnn23)C1	.	.	.	57	81
CC(C)Cn1c(-c2csc3ccccc23)n[nH]c1=S	106.0	.	.	.	.
Cc1ccccc1-n1c(C)cc(/C=C(\C#N)C(=O)NCC2CCCO2)c1C (stereo not drawn)	.	.	.	87.8	2.3
COc1ccc(-n2c(CN3CCC(C(N)=O)CC3)nc3ccc([N+](=O)[O-])cc3c2=O)c(OC)c1	.	.	.	+	.
CCOC(=O)c1c(NC(=O)OC)sc2c1CCC2	.	.	.	.	.
COc1cccc(CN2CCC(C(=O)N3CCN(c4ccccc4F)CC3)CC2)c1	.	.	.	61	.
CC(NC(=O)C1CCCN1S(=O)(=O)c1cccc2nsnc12)c1ccccc1 (stereo not drawn)	.	.	76	.	.
CCCC(=O)Nc1ccc(N2CCCCC2)cc1	.	.	.	.	.
CCCSC1=N/C(=C\c2ccc([N+](=O)[O-])o2)C(=O)S1	.	.	.	.	.

High-throughput results from PubChem BioAssay.
